What all share (experiment): DAPPL (digital affinity profiling via proximity ligation, sequencing); 10 mM Tris-HCl pH 7.5, 50 mM NaCl, 1 mM DTT, 4% glycerol, room temperature, 30 min; GST-TFs on glutathione beads, 16-mer random dsDNA library, 0.1% formaldehyde crosslink after washing; high values mean tight binding
Holding throughout (conditions): protein: recombinant; tags: N-terminal GST; dsDNA, one strand shown

The target of one assay is T1, FLI1 (Homo sapiens, UniProt Q01543 1-452).
T1 sequence: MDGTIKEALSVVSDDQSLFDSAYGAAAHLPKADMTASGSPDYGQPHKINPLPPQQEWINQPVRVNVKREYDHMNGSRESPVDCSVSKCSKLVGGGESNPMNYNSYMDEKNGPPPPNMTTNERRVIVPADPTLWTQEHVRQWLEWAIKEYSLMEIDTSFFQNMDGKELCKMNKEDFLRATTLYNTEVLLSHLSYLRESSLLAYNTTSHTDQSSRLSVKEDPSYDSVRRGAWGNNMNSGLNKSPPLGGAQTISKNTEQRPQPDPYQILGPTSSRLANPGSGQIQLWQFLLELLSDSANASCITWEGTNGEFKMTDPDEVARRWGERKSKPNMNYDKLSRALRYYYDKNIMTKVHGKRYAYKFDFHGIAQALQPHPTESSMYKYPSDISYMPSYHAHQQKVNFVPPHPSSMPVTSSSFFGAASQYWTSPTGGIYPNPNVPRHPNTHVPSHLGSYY
Put shortly: (§1)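 Sequencing on an Illumina NextSeq500 followed washing, crosslinking with 0.1% formaldehyde, proximity ligation (BsaI/T4 ligase, 1 h, 37 °C) and PCR amplification of pools that had been incubated for 30 min at room temperature with 200 nmole of a random double-stranded 16-mer DNA library in Tris/NaCl/DTT/glycerol buffer. Each pool held DNA-barcoded human transcription factors, expressed in yeast as GST fusions and captured on glutathione beads, plus a tag-only sample. Binding signal is a hexamer's read frequency for a factor divided by its frequency in the tag-only sample.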

The next assay addresses T2, ELK1 (Homo sapiens, UniProt P19419 1-428).
T2 sequence: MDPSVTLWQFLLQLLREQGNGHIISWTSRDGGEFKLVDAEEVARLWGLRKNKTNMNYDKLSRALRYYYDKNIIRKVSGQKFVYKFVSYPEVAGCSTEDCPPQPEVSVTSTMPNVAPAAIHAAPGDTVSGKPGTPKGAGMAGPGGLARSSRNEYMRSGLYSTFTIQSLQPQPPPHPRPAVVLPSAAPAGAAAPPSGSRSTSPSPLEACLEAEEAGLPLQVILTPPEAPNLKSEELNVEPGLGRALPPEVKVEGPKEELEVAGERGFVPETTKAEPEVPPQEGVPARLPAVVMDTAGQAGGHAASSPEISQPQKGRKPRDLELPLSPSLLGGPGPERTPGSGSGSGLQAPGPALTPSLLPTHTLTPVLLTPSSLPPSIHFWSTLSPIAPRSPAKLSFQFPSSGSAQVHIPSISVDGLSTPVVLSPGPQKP
Put shortly: as §1

In another assay the target is T3, GABPA (Homo sapiens, UniProt Q06546 1-454).
T3 sequence: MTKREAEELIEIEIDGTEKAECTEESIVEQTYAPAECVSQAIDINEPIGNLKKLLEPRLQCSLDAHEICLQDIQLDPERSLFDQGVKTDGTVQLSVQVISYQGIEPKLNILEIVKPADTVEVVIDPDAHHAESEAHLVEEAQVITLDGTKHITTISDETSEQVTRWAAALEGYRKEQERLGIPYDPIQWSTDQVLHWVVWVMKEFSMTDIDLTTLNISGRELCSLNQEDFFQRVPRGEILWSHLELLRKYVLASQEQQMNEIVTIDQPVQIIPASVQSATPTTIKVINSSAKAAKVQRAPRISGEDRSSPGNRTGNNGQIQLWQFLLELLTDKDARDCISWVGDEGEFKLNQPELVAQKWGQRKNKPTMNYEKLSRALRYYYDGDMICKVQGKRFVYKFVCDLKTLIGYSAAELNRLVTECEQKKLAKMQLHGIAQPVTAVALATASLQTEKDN
Put shortly: as §1

The target in a further assay is ELF1 (Homo sapiens, UniProt P32519 1-619). Put shortly:
as §1

The target in the next assay is T4, EHF (Homo sapiens, UniProt Q9NZC4 1-300).
T4 sequence: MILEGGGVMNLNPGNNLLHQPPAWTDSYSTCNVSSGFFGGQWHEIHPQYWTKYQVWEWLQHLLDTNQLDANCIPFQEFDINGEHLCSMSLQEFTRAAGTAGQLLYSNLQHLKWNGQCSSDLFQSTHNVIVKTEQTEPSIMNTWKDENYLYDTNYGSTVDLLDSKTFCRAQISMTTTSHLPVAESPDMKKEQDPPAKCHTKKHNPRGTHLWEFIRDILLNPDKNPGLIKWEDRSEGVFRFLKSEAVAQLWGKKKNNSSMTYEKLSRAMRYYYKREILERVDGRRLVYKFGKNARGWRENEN
In a few lines: as §1

A further assay addresses SPI1 (Homo sapiens, UniProt P17947 1-270). In a few lines: as §1
The target of a further assay is SPIB (Homo sapiens, UniProt Q01892 1-262). Put shortly:
as §1

In another assay the target is T5, FEV (Homo sapiens, UniProt Q99581 1-238).
T5 sequence: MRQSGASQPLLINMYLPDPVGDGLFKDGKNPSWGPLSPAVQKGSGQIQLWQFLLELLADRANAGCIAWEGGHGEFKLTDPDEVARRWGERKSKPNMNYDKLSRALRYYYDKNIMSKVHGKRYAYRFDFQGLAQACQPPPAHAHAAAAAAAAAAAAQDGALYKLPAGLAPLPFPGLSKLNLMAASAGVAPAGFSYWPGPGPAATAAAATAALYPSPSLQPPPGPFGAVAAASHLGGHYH
In a few lines: as §1

Another assay has as its target ETV5 (Homo sapiens, UniProt P41161 1-510). Put shortly:
as §1

In another assay the target is T6, SPIC (Homo sapiens, UniProt Q8N5J4 1-248).
T6 sequence: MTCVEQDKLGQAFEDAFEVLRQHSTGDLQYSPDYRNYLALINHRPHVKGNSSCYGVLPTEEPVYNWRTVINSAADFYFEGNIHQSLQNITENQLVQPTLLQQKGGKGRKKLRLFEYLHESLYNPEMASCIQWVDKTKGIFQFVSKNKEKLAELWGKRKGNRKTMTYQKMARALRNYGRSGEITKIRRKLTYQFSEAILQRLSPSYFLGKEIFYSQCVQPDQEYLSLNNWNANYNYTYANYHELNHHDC
Put shortly: as §1

The target of another assay is ELF4 (Homo sapiens, UniProt Q99607 1-663). Put shortly: as §1
Sequence of ELF4 (Q99607 whole entry): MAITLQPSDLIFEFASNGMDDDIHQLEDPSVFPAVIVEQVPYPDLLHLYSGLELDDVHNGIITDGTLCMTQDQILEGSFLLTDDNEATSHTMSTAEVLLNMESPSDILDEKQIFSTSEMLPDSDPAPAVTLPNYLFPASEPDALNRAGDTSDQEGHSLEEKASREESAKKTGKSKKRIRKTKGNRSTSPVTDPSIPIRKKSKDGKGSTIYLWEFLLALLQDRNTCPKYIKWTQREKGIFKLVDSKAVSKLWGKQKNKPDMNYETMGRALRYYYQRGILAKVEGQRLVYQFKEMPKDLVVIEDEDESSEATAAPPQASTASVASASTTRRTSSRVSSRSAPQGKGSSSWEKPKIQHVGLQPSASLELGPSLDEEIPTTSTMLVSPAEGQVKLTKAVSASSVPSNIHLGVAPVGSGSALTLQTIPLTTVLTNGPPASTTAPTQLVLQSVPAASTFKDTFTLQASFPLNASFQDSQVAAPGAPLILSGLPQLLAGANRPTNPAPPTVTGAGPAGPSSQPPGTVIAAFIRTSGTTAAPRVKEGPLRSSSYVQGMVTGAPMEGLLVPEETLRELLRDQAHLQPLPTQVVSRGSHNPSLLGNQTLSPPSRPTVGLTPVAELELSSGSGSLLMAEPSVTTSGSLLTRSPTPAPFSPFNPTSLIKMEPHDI
The target of another assay is T7, ELK4 (Homo sapiens, UniProt P28324-2 1-405).
T7 sequence: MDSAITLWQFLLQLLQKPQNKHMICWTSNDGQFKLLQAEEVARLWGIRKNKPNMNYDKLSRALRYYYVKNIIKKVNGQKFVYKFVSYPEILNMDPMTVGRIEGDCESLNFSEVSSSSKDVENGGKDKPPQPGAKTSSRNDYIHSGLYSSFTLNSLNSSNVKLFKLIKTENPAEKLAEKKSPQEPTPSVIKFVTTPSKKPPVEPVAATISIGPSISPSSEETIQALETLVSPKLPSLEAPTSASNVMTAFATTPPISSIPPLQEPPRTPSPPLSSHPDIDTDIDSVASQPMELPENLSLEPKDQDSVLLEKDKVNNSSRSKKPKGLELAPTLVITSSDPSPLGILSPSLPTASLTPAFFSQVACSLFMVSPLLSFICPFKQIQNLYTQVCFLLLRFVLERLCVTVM
Put shortly: as §1

For another assay, the target named is T8, ETV2 (Homo sapiens, UniProt O00321 1-342).
T8 sequence: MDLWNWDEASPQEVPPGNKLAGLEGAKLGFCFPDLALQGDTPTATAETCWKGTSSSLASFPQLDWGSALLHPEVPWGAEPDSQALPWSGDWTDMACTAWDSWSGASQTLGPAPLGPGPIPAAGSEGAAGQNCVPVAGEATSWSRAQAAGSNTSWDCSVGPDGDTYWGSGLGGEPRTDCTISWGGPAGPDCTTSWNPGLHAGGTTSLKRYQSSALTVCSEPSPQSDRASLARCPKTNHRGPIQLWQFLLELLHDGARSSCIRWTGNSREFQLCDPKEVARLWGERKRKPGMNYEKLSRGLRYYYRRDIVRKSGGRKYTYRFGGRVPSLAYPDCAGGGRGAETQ
In a few lines: as §1

A further assay concerns the target T9, ELF3 (Homo sapiens, UniProt P78545 1-371).
T9 sequence: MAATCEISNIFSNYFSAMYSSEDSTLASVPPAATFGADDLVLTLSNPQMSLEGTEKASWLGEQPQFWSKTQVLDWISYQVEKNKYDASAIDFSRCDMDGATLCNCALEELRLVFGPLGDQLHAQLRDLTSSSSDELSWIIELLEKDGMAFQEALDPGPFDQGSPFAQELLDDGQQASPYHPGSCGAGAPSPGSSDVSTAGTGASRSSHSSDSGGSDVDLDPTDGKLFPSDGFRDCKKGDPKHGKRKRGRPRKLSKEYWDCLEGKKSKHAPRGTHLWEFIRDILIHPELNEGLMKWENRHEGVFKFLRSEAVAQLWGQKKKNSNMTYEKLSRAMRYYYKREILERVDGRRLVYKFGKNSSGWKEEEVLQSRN
In a few lines:
as §1

The target of a further assay is ETV1 (Homo sapiens, UniProt P50549 1-477). Put shortly:
as §1

Sequence of ELF1 (P32519 whole entry): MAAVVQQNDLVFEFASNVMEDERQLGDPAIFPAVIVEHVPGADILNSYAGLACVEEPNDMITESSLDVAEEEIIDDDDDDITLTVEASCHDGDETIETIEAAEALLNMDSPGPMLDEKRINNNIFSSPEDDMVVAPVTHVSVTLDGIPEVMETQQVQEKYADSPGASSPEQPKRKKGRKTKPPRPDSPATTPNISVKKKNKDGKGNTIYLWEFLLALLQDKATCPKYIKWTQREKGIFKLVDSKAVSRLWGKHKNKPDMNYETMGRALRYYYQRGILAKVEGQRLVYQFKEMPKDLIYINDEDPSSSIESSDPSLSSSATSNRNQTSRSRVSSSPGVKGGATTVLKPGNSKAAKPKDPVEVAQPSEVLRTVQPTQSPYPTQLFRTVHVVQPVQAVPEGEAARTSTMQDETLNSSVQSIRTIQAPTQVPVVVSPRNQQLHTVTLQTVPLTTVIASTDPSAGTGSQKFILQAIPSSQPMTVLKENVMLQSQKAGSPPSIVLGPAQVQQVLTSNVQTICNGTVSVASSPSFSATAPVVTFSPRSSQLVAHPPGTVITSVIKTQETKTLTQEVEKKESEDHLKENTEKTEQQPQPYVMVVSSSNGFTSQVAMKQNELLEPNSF
Sequence of ETV5 (P41161 whole entry): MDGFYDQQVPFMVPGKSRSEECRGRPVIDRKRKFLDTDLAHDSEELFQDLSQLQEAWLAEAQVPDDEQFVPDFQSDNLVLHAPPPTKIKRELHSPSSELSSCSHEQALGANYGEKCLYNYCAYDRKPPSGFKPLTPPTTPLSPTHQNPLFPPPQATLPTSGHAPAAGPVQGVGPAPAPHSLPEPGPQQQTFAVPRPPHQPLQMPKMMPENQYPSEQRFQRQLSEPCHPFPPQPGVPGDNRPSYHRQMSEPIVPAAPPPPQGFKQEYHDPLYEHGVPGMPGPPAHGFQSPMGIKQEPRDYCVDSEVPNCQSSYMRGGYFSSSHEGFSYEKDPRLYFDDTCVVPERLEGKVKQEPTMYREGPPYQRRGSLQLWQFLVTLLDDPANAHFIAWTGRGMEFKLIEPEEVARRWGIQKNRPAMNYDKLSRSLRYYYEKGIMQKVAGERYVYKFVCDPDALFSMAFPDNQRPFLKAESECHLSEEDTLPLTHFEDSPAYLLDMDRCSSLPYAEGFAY
Sequence of SPIB (Q01892 whole entry): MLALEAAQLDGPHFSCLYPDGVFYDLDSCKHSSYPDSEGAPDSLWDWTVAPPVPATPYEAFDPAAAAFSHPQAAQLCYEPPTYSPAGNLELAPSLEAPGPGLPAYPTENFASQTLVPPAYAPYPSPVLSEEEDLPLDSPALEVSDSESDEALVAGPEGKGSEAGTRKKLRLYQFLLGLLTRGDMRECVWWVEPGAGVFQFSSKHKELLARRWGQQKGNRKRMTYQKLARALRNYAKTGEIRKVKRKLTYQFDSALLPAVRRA
Sequence of ETV1 (P50549 whole entry): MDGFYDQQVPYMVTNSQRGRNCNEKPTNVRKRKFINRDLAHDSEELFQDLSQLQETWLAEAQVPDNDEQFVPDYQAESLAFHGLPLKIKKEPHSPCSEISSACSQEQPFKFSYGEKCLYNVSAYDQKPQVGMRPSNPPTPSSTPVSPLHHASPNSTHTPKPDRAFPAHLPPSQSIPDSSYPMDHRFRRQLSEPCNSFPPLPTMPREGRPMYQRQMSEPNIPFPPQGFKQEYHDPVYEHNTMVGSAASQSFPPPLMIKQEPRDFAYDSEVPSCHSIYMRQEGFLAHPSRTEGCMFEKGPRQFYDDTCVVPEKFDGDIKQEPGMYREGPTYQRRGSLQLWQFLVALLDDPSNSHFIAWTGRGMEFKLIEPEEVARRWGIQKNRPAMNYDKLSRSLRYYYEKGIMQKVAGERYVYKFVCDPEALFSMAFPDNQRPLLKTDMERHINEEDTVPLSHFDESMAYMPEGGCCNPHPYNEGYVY

Take CTATGT: the binding signal with FLI1 was 1.11 fold enrichment (6-mer frequency, TF over GST control); with ELK1 it was 1.11 fold enrichment (6-mer frequency, TF over GST control); with GABPA it was 1.22 fold enrichment (6-mer frequency, TF over GST control); in the assay with ELF1, 1.09 fold enrichment (6-mer frequency, TF over GST control); with EHF it was 1.03 fold enrichment (6-mer frequency, TF over GST control); with SPI1, 1.04 fold enrichment (6-mer frequency, TF over GST control). Also, the binding signal with SPIB is 1.15 fold enrichment (6-mer frequency, TF over GST control); in the assay with FEV, 1.09 fold enrichment (6-mer frequency, TF over GST control); with ETV5, 1.01 fold enrichment (6-mer frequency, TF over GST control); with SPIC it was 1.01 fold enrichment (6-mer frequency, TF over GST control); in the assay with ELF4, 1.18 fold enrichment (6-mer frequency, TF over GST control); with ELK4, 1.15 fold enrichment (6-mer frequency, TF over GST control). The binding signal with ETV2 was 1.14 fold enrichment (6-mer frequency, TF over GST control); with ELF3, 1.23 fold enrichment (6-mer frequency, TF over GST control); in the assay with ETV1, 1 fold enrichment (6-mer frequency, TF over GST control).

(Values after PMC7862700, “An all-to-all approach to the identification of sequence-specific readers for epigenetic DNA modifications on cytosine”.)
